The entries come from a sample that favours hits as a whole.
ST2 IL33 inh – inhibitors of human ST2 (IL1RL1) binding to IL-33, primary screen, biochemical, AlphaLISA; Interleukin-1 receptor-like 1 (Homo sapiens), Q01638; inhibition, % for hits at 17 µM; 2.3% of 78,000 active; AlphaLISA ST2-Fc/biotin-IL-33 interaction, 1 h; AID 1259354, 2018; in the data active = inhibition above about 30%
Target sequence (Q01638 whole entry, looked up): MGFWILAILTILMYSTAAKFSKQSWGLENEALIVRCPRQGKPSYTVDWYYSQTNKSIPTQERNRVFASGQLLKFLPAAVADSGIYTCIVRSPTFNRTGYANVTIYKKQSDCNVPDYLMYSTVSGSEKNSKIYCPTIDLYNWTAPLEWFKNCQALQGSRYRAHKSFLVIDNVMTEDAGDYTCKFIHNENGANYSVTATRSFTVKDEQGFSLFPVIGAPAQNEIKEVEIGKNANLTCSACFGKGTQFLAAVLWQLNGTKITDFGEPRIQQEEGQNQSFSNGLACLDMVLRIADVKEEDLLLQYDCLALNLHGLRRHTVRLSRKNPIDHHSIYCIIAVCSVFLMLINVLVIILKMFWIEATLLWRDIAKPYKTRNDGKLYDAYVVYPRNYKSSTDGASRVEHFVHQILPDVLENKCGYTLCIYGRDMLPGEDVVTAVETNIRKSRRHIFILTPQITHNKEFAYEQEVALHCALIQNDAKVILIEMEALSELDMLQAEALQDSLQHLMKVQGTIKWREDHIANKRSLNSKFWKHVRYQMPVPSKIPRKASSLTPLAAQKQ
* marks the source's active call; other numbers are inactive results; ! = repeats disagree.

O=C(O)c1ccc(S(=O)(=O)c2ccc3c(c2)C(=O)N(c2nccs2)C3=O)cc1 was read as ST2 IL33 inh inactive.
For O=C1CC(c2ccccc2)CC2=C1C(c1cc3c(cc1[N+](=O)[O-])OCO3)Nc1ccccc1N2 (stereo not drawn) the results were ST2 IL33 inh 44%*.
Screening Cn1cc(C=C2C(=O)OC3(CCCCC3)OC2=O)c2ccccc21 returned ST2 IL33 inh 41%*.
Screening O=C(CSC1=NS(=O)(=O)c2ccccc21)Nc1c(Cl)cccc1Cl returned ST2 IL33 inh inactive.
For O=C1c2ccccc2C(=O)C1c1ccncc1 the results were ST2 IL33 inh 99%*.
For CC(C)(C)c1ccc(C(=O)Nc2ccc(S(=O)(=O)N3CCCC3)cc2)cc1 the results were ST2 IL33 inh inactive.
Cc1cccc(Oc2coc3cc(OCC(=O)OC(C)C)ccc3c2=O)c1 was read as ST2 IL33 inh inactive.
Screening O=C(O)c1cncc(-c2cccc3c2CCNC3)c1 returned ST2 IL33 inh inactive.
COc1ccc2cc(C(=O)NC(C)=O)c(=Nc3ccc(C#N)cc3)oc2c1 was read as ST2 IL33 inh 37%*.
For Cc1nccn1-c1ccc(-c2ccc(C(C)N3CCOCC3)cc2)nn1 (stereo not drawn) the results were ST2 IL33 inh inactive.
CCN(CCCNC(=O)c1cc2cc3ccc(Cl)cc3nc2o1)c1ccccc1 was read as ST2 IL33 inh 34%*!.
`COC(=O)c1c(NC(=O)c2cc3ccccc3oc2=O)sc2c1CCC(C)C2` (stereo not drawn) gave ST2 IL33 inh inactive.
Cc1cc(C)n2nc(SCCC(=O)N3CCCC3)nc2n1 was read as ST2 IL33 inh inactive.
For COCCNC(=S)N[C@H]1C[C@H]2C(=O)NC[C@@H](CCC(=O)N3CCN(c4ccccn4)CC3)N2C1 the results were ST2 IL33 inh inactive.
COc1ccc(-n2cc3c([N+](=O)[O-])cc([N+](=O)[O-])cc3n2)cc1 was read as ST2 IL33 inh inactive.
For O=C(c1ccccc1[N+](=O)[O-])N1CCCCC1 the results were ST2 IL33 inh inactive.
`COCC(=O)N1Cc2c(ncn2Cc2ccc(OC)cc2)C[C@H]1C(=O)OC` gave ST2 IL33 inh 68%*.
COc1ccc(-n2cnc3cc(NC(=O)c4cccc(C)c4)ccc32)cc1 was read as ST2 IL33 inh inactive.
O=c1[nH]c2nnc(Nc3ccccc3)n2c2sc3c(c12)CCCC3 was read as ST2 IL33 inh inactive.
For CC1=NN(c2ccc(I)cc2)C(=O)/C1=C/c1ccc(N(C)C)cc1 the results were ST2 IL33 inh 38%*.
O=[N+]([O-])c1ccc(-c2cn3ccsc3n2)cc1 was read as ST2 IL33 inh inactive.
Screening CC(CCc1ccccc1)NC(=O)CSc1nc(-c2ccc3c(c2)OCO3)nc2cc(=O)[nH]n12 (stereo not drawn) returned ST2 IL33 inh inactive.
`CC1CC(C)CN(C(=O)CSc2cc(=O)n(C)c3ccccc23)C1` (stereo not drawn) gave ST2 IL33 inh inactive.
For Cc1cc(Cl)ccc1N(CC(N)=O)S(C)(=O)=O the results were ST2 IL33 inh inactive.
Screening O=C(O)c1cccc(NC(=O)c2cccc(C(=O)Nc3cccc(C(=O)O)c3)c2)c1 returned ST2 IL33 inh inactive.
`CN(C(=O)CCC(=O)NC1CCCCCC1)C1CC(C)(C)NC(C)(C)C1` gave ST2 IL33 inh inactive.
O=C(Nc1nccs1)C1Cc2ccccc2CN1S(=O)(=O)c1ccc(F)cc1 (stereo not drawn) was read as ST2 IL33 inh inactive.
Screening COc1ccccc1OCC(=O)Nc1sc2c(c1C(N)=O)CCCC2 returned ST2 IL33 inh inactive.
Cc1ccccc1-n1ncc(C(C)NS(=O)(=O)c2sccc2C)c1C (stereo not drawn) was read as ST2 IL33 inh inactive.
For CSc1ccccc1NC(=O)CC1Sc2ccccc2NC1=O (stereo not drawn) the results were ST2 IL33 inh inactive.
`CCOc1ccc(-c2nc(SCC(=O)NCCCc3ccccc3)n3[nH]c(=O)cc3n2)cc1` gave ST2 IL33 inh inactive.
Nc1ccc(N)c2c1C(=O)c1c(N)ccc(N)c1C2=O was read as ST2 IL33 inh 94%*.
For CC(=O)N1c2ccccc2NC2=C(C(=O)CCC2)C1c1ccco1 (stereo not drawn) the results were ST2 IL33 inh inactive.
Screening Cc1ccccc1NCN1C(=O)c2cccc([N+](=O)[O-])c2C1=O returned ST2 IL33 inh inactive.
Cc1c(N=Cc2ccccc2O)c(=O)n(-c2ccccc2)n1C was read as ST2 IL33 inh inactive.
Screening CCc1nc2nc(C)[nH]n2c(=O)c1NC(=O)Nc1ccc(C)c(F)c1 returned ST2 IL33 inh inactive.
Screening COc1ccc(C(=O)Nc2cc(C)ccc2OCc2cc(=O)n3oc(C)cc3n2)cc1OC returned ST2 IL33 inh inactive.
NS(=O)(=O)c1ccc(CCNC(=O)Cn2cnc3c([nH]c4ccccc43)c2=O)cc1 was read as ST2 IL33 inh inactive.
`CCN(CC)c1ccc(C=Nc2ccc([N+](=O)[O-])cc2OC)c(O)c1` gave ST2 IL33 inh inactive.
`O=c1cc(CO)oc(C(Nc2ccccn2)c2ccc3c(c2)OCO3)c1O` (stereo not drawn) gave ST2 IL33 inh inactive.
Screening Cc1cc2c(c(=O)o1)C(c1ccccc1F)C(C#N)=C(N)O2 (stereo not drawn) returned ST2 IL33 inh inactive.
COc1cc(C2C3=C(CCCC3=O)NC3=C2C(=O)c2ccccc23)ccc1O (stereo not drawn) was read as ST2 IL33 inh inactive.
`O=C(CSCc1ccccc1Cl)NCCSc1ccccn1` gave ST2 IL33 inh inactive.
For NC(=O)c1cc(-n2ccc(-c3cnccn3)n2)cs1 the results were ST2 IL33 inh inactive.
`O=C(CONc1ncnc2nonc12)N1CCOCC1` gave ST2 IL33 inh inactive.
O=[N+]([O-])C1=C(Nc2ccccc2)CS(=O)(=O)C1 was read as ST2 IL33 inh inactive.
CCOC(=O)C(CC)Sc1nc2c(c(=O)n1-c1ccc(C)cc1)SCC2 (stereo not drawn) was read as ST2 IL33 inh inactive.
Screening Oc1cc(O)cc(CCC/C=C\CCCCCCCc2cc(O)cc(O)c2)c1 returned ST2 IL33 inh inactive.
`O=C1CSc2ccccc2N1Cc1ccccc1F` gave ST2 IL33 inh inactive.
For CN(C)c1ccc(C(O)(c2ccc(N(C)C)cc2)c2ccc(N(C)C)cc2)cc1 the results were ST2 IL33 inh 97%*.
Screening O=C(NCCc1ccccc1)c1cc(-c2ccco2)on1 returned ST2 IL33 inh inactive.
Cc1ccc(OCC(O)CN)cc1 (stereo not drawn) was read as ST2 IL33 inh inactive.
For NNC(=O)C(=O)Nc1nc(-c2ccc(Cl)cc2)cs1 the results were ST2 IL33 inh inactive.
Screening O=C(c1ccc(Cl)cc1)N1CCC(C(=O)N2CCC(Cc3ccccc3)CC2)CC1 returned ST2 IL33 inh inactive.
`COc1ccc(OC)c(-n2c(=O)[nH]c3cc(C(=O)O)ccc3c2=O)c1` gave ST2 IL33 inh inactive.
COc1cc(CN2CCN(c3ccccc3C)CC2)c([N+](=O)[O-])cc1OC was read as ST2 IL33 inh inactive.
`CCOc1ccccc1N1C(=O)CC(Nc2ccc(N3CCOCC3)cc2)C1=O` (stereo not drawn) gave ST2 IL33 inh 51%*.
For COc1ccc2cc(C(=O)NC(C)=O)c(=Nc3cccc(F)c3)oc2c1 the results were ST2 IL33 inh inactive.
`Cc1cc(NC(=O)CN2C(=O)S/C(=C\c3ccccc3)C2=O)no1` gave ST2 IL33 inh inactive.
For Cc1ccc(O)c(N=Cc2cc(Cl)cc(Cl)c2O)c1 the results were ST2 IL33 inh inactive.
